The values below come from article PMC4336329 (PLoS ONE, 2015).

SMILES strings stand for the structures. Out of some 310,000 compounds screened, about 14,000 (4.5%) showed an effect of 50% or more. The effect is printed as a negative number. Shown is part of a subset that was picked to be rich in strong results.
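Note: peak tail current of the secondary pulse compared with the same well before compound.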

This experiment deals with human ether-à-go-go-related gene (hERG) potassium channel (human, UniProt Q12809). Description: primary screen, population patch clamp on CHO cells stably expressing hERG; higher = less effect of the substance.
Sequence of human ether-à-go-go-related gene (hERG) potassium channel (Q12809 whole entry, looked up): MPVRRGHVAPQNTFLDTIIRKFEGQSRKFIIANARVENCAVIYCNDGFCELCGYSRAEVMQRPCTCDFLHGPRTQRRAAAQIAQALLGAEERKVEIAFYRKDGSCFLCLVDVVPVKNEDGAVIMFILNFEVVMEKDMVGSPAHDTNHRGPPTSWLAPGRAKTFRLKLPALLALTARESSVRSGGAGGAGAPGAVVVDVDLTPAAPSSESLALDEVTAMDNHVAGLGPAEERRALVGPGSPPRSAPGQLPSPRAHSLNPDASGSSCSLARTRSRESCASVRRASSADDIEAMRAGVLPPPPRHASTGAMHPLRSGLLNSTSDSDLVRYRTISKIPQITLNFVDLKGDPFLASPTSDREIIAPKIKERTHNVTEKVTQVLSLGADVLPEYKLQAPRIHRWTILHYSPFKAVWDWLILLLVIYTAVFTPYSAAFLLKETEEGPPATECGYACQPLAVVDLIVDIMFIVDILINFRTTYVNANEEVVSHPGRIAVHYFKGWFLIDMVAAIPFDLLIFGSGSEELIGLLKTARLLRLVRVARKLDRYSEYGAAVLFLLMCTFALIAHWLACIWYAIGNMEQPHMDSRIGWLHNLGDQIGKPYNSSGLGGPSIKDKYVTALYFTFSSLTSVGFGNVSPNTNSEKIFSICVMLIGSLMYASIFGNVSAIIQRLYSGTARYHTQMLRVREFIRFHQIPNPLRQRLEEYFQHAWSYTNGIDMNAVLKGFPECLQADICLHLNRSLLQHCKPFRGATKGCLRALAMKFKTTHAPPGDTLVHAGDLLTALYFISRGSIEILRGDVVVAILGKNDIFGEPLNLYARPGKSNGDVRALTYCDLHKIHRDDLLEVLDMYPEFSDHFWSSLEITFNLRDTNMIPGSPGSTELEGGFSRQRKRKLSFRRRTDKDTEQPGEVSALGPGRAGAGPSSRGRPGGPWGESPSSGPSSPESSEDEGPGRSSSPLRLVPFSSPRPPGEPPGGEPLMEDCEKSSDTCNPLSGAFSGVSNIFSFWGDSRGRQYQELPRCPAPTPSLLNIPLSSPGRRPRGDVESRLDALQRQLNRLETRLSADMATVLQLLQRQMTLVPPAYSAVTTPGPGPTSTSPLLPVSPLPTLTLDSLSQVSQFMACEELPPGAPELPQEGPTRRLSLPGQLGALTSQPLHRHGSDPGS
For the compound `Cn1cc(-c2ccccc2C(=O)O)c(=O)c2cc(Cl)ccc21`, the “hERG current change (%, negative = inhibition) at 10uM” value amounted to 20.9%.
Take `CCn1ncc(-c2ccnc3cc(C(=O)O)nn23)c1C`: the “hERG current change (%, negative = inhibition) at 10uM” value is listed as 12.6%.
To `CN(CC(=O)OCC(=O)Nc1ccccc1)S(=O)(=O)c1ccc(Cl)cc1` belongs -19.9%.
To `N#Cc1ccccc1NC(=O)COC(=O)CCc1ccccc1` belongs -14.9%; to `Cc1cc(N2CCCC2)ccc1C=C(C#N)C#N`, -13.2%; to `COc1ccc(C)cc1NC(=O)c1ccc(S(=O)(=O)N2CCOCC2)cc1`, 2.48%.
To `O=[N+]([O-])c1ccc(S(=O)(=O)Nc2ccc3c(c2)OCCO3)cc1` belongs 3.95%.
As to `Cc1cc(NC(=O)Cn2c(=O)n(CCCCC(=O)NC3CCN(Cc4ccccc4)CC3)c(=O)c3ccccc32)n[nH]1`, the “hERG current change (%, negative = inhibition) at 10uM” value is recorded as 26.5%.
`CCN1CCN(c2cc(C)c3cc(NC(=S)N(CC)CC)ccc3n2)CC1`: the “hERG current change (%, negative = inhibition) at 10uM” value was -43.9%.
Under `CCc1ccc(NC(=O)C2CCCCC2C(=O)O)cc1` (centres unmarked) stands 11.8%; under `Cc1cc(C)c2c(C)c(C(=O)Nc3c(C)n(C)n(-c4ccccc4)c3=O)oc2c1`, -16.7%.
To `Cc1nnc(SCC(=O)Nc2ccc([N+](=O)[O-])cc2)n1CC1CCCO1` (centres unmarked) belongs -55.5%; to `Cc1occc1-c1nnc(SCC(=O)NCc2cccs2)n1-c1ccc(F)cc1`, -60.2%.
Under `CCOc1ncccc1C(=O)OCC(=O)c1cc(C)n(Cc2ccco2)c1C` stands -7.34%; under `O=C(c1cc(COc2ccc(F)cc2Cl)on1)N1CCN(C2CCCCC2)C(=O)C1`, -67.9%; under `C=CCN(CC=C)C(=S)NC(=O)c1ccc(OC)c(Br)c1`, 5.1%.
`CC(C)Cn1c(N)c(C(=O)COC(=O)c2c(F)cccc2F)c(=O)n(C)c1=O`: the “hERG current change (%, negative = inhibition) at 10uM” value is -16.7%.
To `CSCC[C@H](NC(=O)[C@@H]1Cc2ccccc2CN1)C(=O)Nc1ccc2c(c1)OCCO2` belongs -65.5%; to `COC(=O)C1Cc2c([nH]c3ccccc23)CN1` (centres unmarked), 1.45%; to `Clc1ccc(-c2nc(N3CCCCC3)nc3ccccc23)cc1`, 4.29%.
Take `CCC(CC)NC(=O)CCCSc1nc2ccccc2[nH]1`: the “hERG current change (%, negative = inhibition) at 10uM” value is reported as 22.3%.
`COc1ccc(NP(=O)(Oc2ccc(Cl)cc2)Oc2ccc(Cl)cc2)cc1OC`: the “hERG current change (%, negative = inhibition) at 10uM” value amounted to -16.6%.
To `COc1ccc(NC(=O)c2ccccn2)cc1OC` belongs 3.32%; to `Cc1nonc1OCCNc1ccc([N+](=O)[O-])cc1`, -40.7%; to `COc1ccc(Nc2nnc(SCC3CCCO3)s2)cc1` (centres unmarked), -5.7%.
For the compound `Cc1nc2ccc(S(=O)(=O)N(C)CC(=O)N3CCc4ccccc4C3)cc2s1`, the “hERG current change (%, negative = inhibition) at 10uM” value is listed as -53.2%.
To `O=C1CC(N2CCN(c3ccccc3)CC2)C(=O)N1c1cccc(Br)c1` (centres unmarked) belongs -1.92%; to `Cn1c(=O)c2c(nc(N/N=C/c3cccnc3)n2Cc2ccccc2)n(C)c1=O`, -51.2%.
In the case of `O=C(O)C1CCCN(S(=O)(=O)c2cccc3cccnc23)C1` (centres unmarked), the “hERG current change (%, negative = inhibition) at 10uM” value is reported as 10.9%.
Under `N#Cc1c(NC(=O)c2nc3ncccn3n2)sc2c1CCCCC2` stands 2.44%.
Under `O=C(CCl)N1N=C(c2ccco2)CC1c1ccco1` (centres unmarked) stands 14%; under `CCNC(=O)/C=C/c1ccccc1[N+](=O)[O-]`, 8.82%; under `CC(C)(C)OC(=O)COc1cc(OCC(=O)OC(C)(C)C)c2c(=O)cc(-c3ccccc3)oc2c1`, -15%.
Under `COc1cccc(NC(=O)CCC2CCN(C(=O)c3ccc(C(C)=O)s3)CC2)c1` stands -36.9%.
With `Cc1onc(-c2ccccc2Cl)c1C(=O)Nc1ccc(-c2nnc3n2CCCCC3)cc1`, the “hERG current change (%, negative = inhibition) at 10uM” value is -4.31%.
Under `CCOc1cc(CNCCO)cc(Br)c1OCc1ccccc1Cl.Cl` stands 12.5%; under `Nc1cc(N)nc(SCC(=O)NCc2ccco2)n1`, 9.13%.
To `CCCNC(=O)c1cc2cc([N+](=O)[O-])ccc2s1` belongs -9.82%.
To `COc1cc(O)c(C(CC(=O)N2CCCC(C)C2)c2cc(OC)c(OC)c(OC)c2)c(OC)c1` (centres unmarked) belongs 2.69%.
On to `COc1ccc(-c2ccc(=O)n(Cc3cccc([N+](=O)[O-])c3)n2)cc1`, for which the “hERG current change (%, negative = inhibition) at 10uM” value is listed as -21.2%.
To `O=C(Nc1ccc(-n2cnnn2)cc1)C(c1ccccc1)c1ccccc1` belongs 8.56%.
To `c1ccc2c(c1)nnn2-c1ncnc2sc3c(c12)CCCC3` belongs -12.2%; to `CCOc1ccccc1CN1CCN(CC2CC2)CC1CCO` (centres unmarked), -2.67%.
Under `O=C(C[n+]1cccc(O)c1)NCc1ccc(Cl)cc1.[Cl-]` stands 24.2%.
